From PubChem BioAssay
Sampled rows, rich in hits. Any-hit rate of the full collection: about 1.2%.
VLA-4 inh – inhibition in a human VLA-4 binding assay. VLA-4 expressing cells, ligand binding flow cytometry. inhibition, % (about 7 µM as worked out from the volumes in the protocol). 330,000 compounds, 0.2% hits. AID 2557; in the data active = inhibition above about 50%
Target sequence (P13612 whole entry, looked up): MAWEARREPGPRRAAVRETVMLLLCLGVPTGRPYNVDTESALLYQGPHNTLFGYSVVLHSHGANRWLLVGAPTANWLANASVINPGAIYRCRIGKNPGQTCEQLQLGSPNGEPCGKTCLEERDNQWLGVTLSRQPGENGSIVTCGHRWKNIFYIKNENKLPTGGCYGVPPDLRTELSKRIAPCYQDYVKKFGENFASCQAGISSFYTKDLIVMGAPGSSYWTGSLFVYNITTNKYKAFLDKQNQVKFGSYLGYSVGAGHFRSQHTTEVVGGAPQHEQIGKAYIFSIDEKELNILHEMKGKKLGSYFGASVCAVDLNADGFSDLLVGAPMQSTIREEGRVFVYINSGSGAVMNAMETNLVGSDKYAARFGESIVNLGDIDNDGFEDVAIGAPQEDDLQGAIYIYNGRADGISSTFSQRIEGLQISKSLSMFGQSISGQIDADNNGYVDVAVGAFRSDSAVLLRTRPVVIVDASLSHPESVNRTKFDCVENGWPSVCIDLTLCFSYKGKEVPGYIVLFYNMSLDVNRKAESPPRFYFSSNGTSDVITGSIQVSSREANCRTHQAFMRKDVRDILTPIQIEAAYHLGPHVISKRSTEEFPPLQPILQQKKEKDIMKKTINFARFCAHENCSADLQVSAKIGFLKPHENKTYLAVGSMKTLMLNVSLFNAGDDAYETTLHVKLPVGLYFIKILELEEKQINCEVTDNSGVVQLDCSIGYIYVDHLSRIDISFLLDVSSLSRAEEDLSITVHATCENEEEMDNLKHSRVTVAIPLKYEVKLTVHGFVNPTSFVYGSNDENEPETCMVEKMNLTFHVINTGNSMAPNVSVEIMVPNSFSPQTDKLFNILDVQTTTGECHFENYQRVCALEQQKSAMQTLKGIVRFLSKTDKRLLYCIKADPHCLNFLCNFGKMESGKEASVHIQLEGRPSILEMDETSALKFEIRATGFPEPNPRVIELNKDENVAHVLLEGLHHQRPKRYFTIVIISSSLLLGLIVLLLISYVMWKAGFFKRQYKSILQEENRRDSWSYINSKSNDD
SKN-1 inh – C. elegans SKN-1 inhibition; C. elegans VP596 Pgst-4::GFP/RFP ratio, acrylamide-induced, 24 h; inhibition, % at 21.8 µM; 360,000 compounds, 0.49% hits; AID 624304;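 active = interference check ratio from 0.5 to 1.5 plus GFP to RFP signal ratio inhibition reaching or exceeding a fixed threshold, cut at about 30% in these data, passing the limit was not always enough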
CR mimetic SO – lowers age-related superoxide in aged yeast cells. 330,000 compounds, 0.18% hits. S. cerevisiae aged cells, superoxide DHE fluorescence; stronger effect = lower value. superoxide response (% of plate mean), % at 10 µM;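 active = superoxide response under a set limit, about three screen SD below normal, cut at about 65% in these data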;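 also: yeast aged for seven days with compound at 30 °C before DHE staining; 100% = average MFI of all compound-treated wells on the plate with controls excluded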
ABCB6 inh 2 – human ABCB6 transporter inhibition; Q9NP58; K562-ABCB6 porphyrin accumulation, flow cytometry, 1 h; stronger effect = lower value; fluorescence ratio to DMSO, % at 10 µM; 360,000 compounds, 0.19% hits; AID 602162;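 active = fluorescence ratio to DMSO below 75%, the collection mean minus 3 SD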;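 also: signal is porphyrin accumulated inside mitochondria; 100% equals median channel fluorescence of DMSO control wells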
Platelet DG rel – modulates dense granule release in human platelets; 300,000 compounds, 0.22% hits; AID 1663; human platelet-rich plasma, SFLLRN dense granule ATP release, luminescence; inhibition, %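 (compounds screened at 7.5 µM in platelet-rich plasma)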;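 active = mean replicate score, as percent of positive control, at or above 50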
Superoxide pick – confirmation of caloric restriction mimetics inhibiting yeast age-related superoxide. superoxide response (% of plate), % at 10 µM. S. cerevisiae aging, superoxide DHE fluorescence; stronger effect = lower value. 850 compounds, 1% hits. AID 434994. shares compounds with CR mimetic SO;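 active = superoxide signal below 65% of the plate average of sample wells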;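 also: cells aged with compound for 7 days at 30 degrees C before staining; 100% equals mean DHE fluorescence of all compound wells on the plate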
DHE fluor count – DHE fluorescence interference, counter-screen artifact; shares compounds with CR mimetic SO; S. cerevisiae BY4741, flow cytometry; stronger effect = lower value; fluorescence response, % at 10 µM; 850 tested, under 10 active; AID 435000;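 active = fluorescence response below 15%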;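 also: percent of the mean fluorescence averaged over all compound wells on the plate; lower means stronger quenching of DHE signal or ROS scavenging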
An asterisk follows results filed as active.

Cc1ccc(NC(=O)c2ccc(C(=O)c3ccccc3)cc2)nc1 was read as VLA-4 inh -8.7, SKN-1 inh 19.3, CR mimetic SO 63.4*, ABCB6 inh 2 91.0, Platelet DG rel -4.3, Superoxide pick 98.5 and DHE fluor count 92.4.
Screening CCn1c2ccccc2c2cc(NC(=O)C(C)C)ccc21 returned VLA-4 inh 24.8, SKN-1 inh 17.2, CR mimetic SO 90.4, ABCB6 inh 2 98.0, Platelet DG rel -0.8, Superoxide pick 107.0 and DHE fluor count 104.5.
For Cc1cc([N+](=O)[O-])nn1Cc1ccc(C(=O)N/N=C/c2ccc(O)cc2O)cc1 the results were VLA-4 inh 0.0, SKN-1 inh 0.7, CR mimetic SO 64.9*, ABCB6 inh 2 81.0, Platelet DG rel -7.5, Superoxide pick 94.5 and DHE fluor count 94.0.
CCCCCc1ccc(OCCCC[n+]2cccc(C)c2)c(CCCCC)c1 was read as VLA-4 inh -4.8, SKN-1 inh 0.1, CR mimetic SO 100.2, ABCB6 inh 2 87.0, Platelet DG rel 0.1, Superoxide pick 104.9 and DHE fluor count 89.0.
For C=C1C(=O)C23C(O)C1CCC2C12COC3(O)C(O)C1C(C)(C)CCC2O (stereo unspecified) the results were SKN-1 inh -5.0 and ABCB6 inh 2 102.0.
O=C(CSc1ccc(-c2ccccn2)nn1)Nc1ccc(F)cc1F was read as VLA-4 inh -16.4, SKN-1 inh 5.7, CR mimetic SO 107.7, ABCB6 inh 2 91.0, Platelet DG rel -8.3, Superoxide pick 103.2 and DHE fluor count 106.3.
Screening Cc1ccc(-c2nc3ccccc3c(=O)n2O)cc1 returned VLA-4 inh -215.2, SKN-1 inh -1.2, CR mimetic SO 58.5*, ABCB6 inh 2 96.0, Platelet DG rel 5.6, Superoxide pick 92.5 and DHE fluor count 110.6.
Screening CSc1ncc(Cl)c(C(=O)Nc2ccccc2Br)n1 returned VLA-4 inh -2.0, SKN-1 inh 4.8, CR mimetic SO 103.5, ABCB6 inh 2 98.0, Platelet DG rel 10.3, Superoxide pick 104.7 and DHE fluor count 108.1.
Screening N/C(=N\OC(=O)c1ccc(Cl)cc1Cl)c1ccc(Cl)cc1 returned VLA-4 inh 14.9, SKN-1 inh -14.4, CR mimetic SO 116.5, ABCB6 inh 2 100.0 and Platelet DG rel -17.8.
For COc1ccc(C)cc1-n1nnnc1SCc1cn2ccsc2n1 the results were VLA-4 inh -1.8, SKN-1 inh 0.0, CR mimetic SO 62.2*, ABCB6 inh 2 98.0, Platelet DG rel 12.7, Superoxide pick 117.7 and DHE fluor count 109.8.
`Cc1nn(-c2ccccc2)c(N2CCCC2)c1/C=N/Nc1ccc(S(N)(=O)=O)cc1[N+](=O)[O-]` gave VLA-4 inh -0.7, SKN-1 inh 13.5, CR mimetic SO 60.3*, ABCB6 inh 2 95.0, Platelet DG rel -3.0, Superoxide pick 93.4 and DHE fluor count 101.2.
`COc1ccc2c(C)cc(SCC(=O)c3ccc4c(c3)OCO4)nc2c1` gave VLA-4 inh -3.7, SKN-1 inh 14.4, CR mimetic SO 64.4*, ABCB6 inh 2 108.0, Platelet DG rel -2.3, Superoxide pick 93.9 and DHE fluor count 94.8.
CC[C@@H]1C=C(C(=O)O)[C@H](c2ccc(C#N)cc2)N1S(=O)(=O)c1ccc(C)cc1 was read as VLA-4 inh -31.7, SKN-1 inh -6.0, CR mimetic SO 113.5 and ABCB6 inh 2 101.0.
For CN1CCN(c2nc(-c3ccccc3Cl)nc3ccccc23)CC1 the results were VLA-4 inh 6.3, SKN-1 inh -7.2, CR mimetic SO 106.0, ABCB6 inh 2 97.0 and Platelet DG rel 6.5.
Screening CCCCCc1ccc(OCCCC[n+]2ccccc2)c(CCCCC)c1 returned VLA-4 inh -3.9, SKN-1 inh 1.3, CR mimetic SO 89.3, ABCB6 inh 2 92.0, Platelet DG rel -5.8, Superoxide pick 88.0 and DHE fluor count 96.7.
Cn1cnc(S(=O)(=O)N2CCCCC2c2cc(C(=O)NCc3ccc(F)cc3)no2)c1 (stereo unspecified) was read as SKN-1 inh 0.8 and ABCB6 inh 2 97.0.
Cn1c(=O)c2[nH]c(-c3cccnc3)nc2n(C)c1=O was read as VLA-4 inh 6.3, SKN-1 inh 6.0, CR mimetic SO 58.0*, ABCB6 inh 2 101.0, Platelet DG rel 0.3, Superoxide pick 90.9 and DHE fluor count 91.9.
COc1cc(-c2ccc3oc(-c4ccsc4)cc(=O)c3c2)cc(OC)c1OC was read as VLA-4 inh -18.8, SKN-1 inh 1.7, CR mimetic SO 109.7 and ABCB6 inh 2 86.0.
CCc1cccc(C)c1NC(=O)COC(=O)c1ccc2c(c1)S(=O)(=O)c1ccccc1C2=O was read as VLA-4 inh 2.5, SKN-1 inh 7.4, CR mimetic SO 58.5*, ABCB6 inh 2 91.0, Platelet DG rel -0.7, Superoxide pick 93.6 and DHE fluor count 96.1.
For O=C(Nc1ccc(F)cc1)C(c1ccnc2ccccc12)N1CCN(c2cccc(C(F)(F)F)n2)CC1 (stereo unspecified) the results were SKN-1 inh 9.8.
Screening COc1ccc(-c2c(C(=O)O)nc3ccccc3c2C(=O)O)cc1 returned VLA-4 inh 15.7, SKN-1 inh 25.6, CR mimetic SO 62.3*, ABCB6 inh 2 99.0, Platelet DG rel 12.7, Superoxide pick 110.0 and DHE fluor count 98.6.
COc1cc(C)c(Br)cc1S(=O)(=O)N1CCCC1 was read as VLA-4 inh 7.3, SKN-1 inh 5.2, CR mimetic SO 101.9, ABCB6 inh 2 107.0, Platelet DG rel -2.9, Superoxide pick 100.0 and DHE fluor count 95.0.
Screening Cc1cccc(NC(=O)c2cc(S(=O)(=O)N3CCCCC3)c[nH]2)c1 returned SKN-1 inh -11.6 and ABCB6 inh 2 99.0.
Screening CCc1nc2ccc(C(=O)N(C)Cc3ccco3)cn2c1N(CC)C(=O)NCCc1ccccc1 returned SKN-1 inh 17.0 and ABCB6 inh 2 95.0.
For Cc1cc(NS(=O)(=O)c2ccccc2)c(C)c(Cl)c1O the results were VLA-4 inh 7.6, SKN-1 inh -3.9, CR mimetic SO 124.4, ABCB6 inh 2 99.0, Platelet DG rel -4.4, Superoxide pick 114.4 and DHE fluor count 113.1.
Screening CCn1c(=O)c(-[n+]2ccccc2)c(O)c2ccccc21 returned VLA-4 inh 23.6, SKN-1 inh 14.7, CR mimetic SO 99.6, ABCB6 inh 2 93.0 and Platelet DG rel 3.4.
Screening c1ccc(-c2cccc(-c3ccccn3)n2)nc1 returned VLA-4 inh 20.0, SKN-1 inh -14.9, CR mimetic SO 62.9*, ABCB6 inh 2 96.0, Platelet DG rel 5.4, Superoxide pick 76.1 and DHE fluor count 118.5.
Screening O=c1c2ccccc2nnn1Cc1ccc(F)cc1 returned VLA-4 inh -5.2, SKN-1 inh 15.7, CR mimetic SO 73.8, ABCB6 inh 2 100.0 and Platelet DG rel 0.4.
